Experiment [1] deals with Proto-oncogene tyrosine-protein kinase receptor Ret (Homo sapiens), P07949 [Y791F]. The following applies: at 1 µM.
In experiment [2] the target is Macrophage-stimulating protein receptor (Homo sapiens) (UniProt Q04912). Particulars: at 0.1 µM.
Experiment [3] shares this target. The following applies: at 1 µM.
Experiment [4] has as its target Proto-oncogene tyrosine-protein kinase ROS (Homo sapiens) (UniProt P08922). Particulars: at 0.1 µM.
The target is the same in experiment [5]. Particulars: at 1 µM.
The target of experiment [6] is Proto-oncogene tyrosine-protein kinase Src (Homo sapiens) (UniProt P12931). The following applies: at 0.1 µM.
Chain of Proto-oncogene tyrosine-protein kinase Src (Homo sapiens) (P12931 2-536 limits assumed): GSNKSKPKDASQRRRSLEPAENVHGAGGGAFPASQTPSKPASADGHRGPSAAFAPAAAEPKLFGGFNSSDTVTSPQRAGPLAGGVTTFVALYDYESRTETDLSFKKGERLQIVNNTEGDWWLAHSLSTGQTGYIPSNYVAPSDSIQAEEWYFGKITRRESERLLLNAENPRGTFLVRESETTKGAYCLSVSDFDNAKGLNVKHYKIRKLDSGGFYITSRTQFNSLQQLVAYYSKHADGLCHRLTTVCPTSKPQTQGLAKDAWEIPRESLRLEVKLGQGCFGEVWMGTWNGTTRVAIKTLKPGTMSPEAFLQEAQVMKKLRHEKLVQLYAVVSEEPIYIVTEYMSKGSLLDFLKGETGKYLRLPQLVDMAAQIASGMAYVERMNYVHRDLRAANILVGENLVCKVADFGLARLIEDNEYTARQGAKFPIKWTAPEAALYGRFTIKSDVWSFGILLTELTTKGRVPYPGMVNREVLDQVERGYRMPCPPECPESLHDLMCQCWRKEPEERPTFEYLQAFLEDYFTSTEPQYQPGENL
For experiment [7] the target is unchanged. The following applies: at 1 µM.
In experiment [8] the target is Tyrosine-protein kinase Srms (Homo sapiens) (UniProt Q9H3Y6). The following applies: at 0.1 µM.
Chain of Tyrosine-protein kinase Srms (Homo sapiens) (Q9H3Y6 whole entry): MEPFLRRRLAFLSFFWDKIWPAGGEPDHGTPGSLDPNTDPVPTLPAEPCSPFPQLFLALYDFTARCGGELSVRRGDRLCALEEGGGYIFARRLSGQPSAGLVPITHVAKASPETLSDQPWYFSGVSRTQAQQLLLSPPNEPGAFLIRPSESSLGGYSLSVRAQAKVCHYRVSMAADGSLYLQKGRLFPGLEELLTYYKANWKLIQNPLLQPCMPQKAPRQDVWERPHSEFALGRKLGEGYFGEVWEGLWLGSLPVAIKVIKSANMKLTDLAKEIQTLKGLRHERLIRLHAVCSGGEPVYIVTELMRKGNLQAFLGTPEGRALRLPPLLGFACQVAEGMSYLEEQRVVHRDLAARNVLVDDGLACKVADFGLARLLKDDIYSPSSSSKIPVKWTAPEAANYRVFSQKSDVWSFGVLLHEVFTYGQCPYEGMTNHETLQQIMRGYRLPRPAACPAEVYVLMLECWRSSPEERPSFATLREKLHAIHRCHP
Experiment [9] shares this target. Particulars: at 1 µM.
Experiment [10] concerns the target Tyrosine-protein kinase SYK (Homo sapiens) (UniProt P43405). The following applies: at 0.1 µM.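 Note: reported percentages are mean inhibition values for SYK.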

Chain of Proto-oncogene tyrosine-protein kinase receptor Ret (Homo sapiens), P07949 [Y791F] (P07949 whole entry Y791F): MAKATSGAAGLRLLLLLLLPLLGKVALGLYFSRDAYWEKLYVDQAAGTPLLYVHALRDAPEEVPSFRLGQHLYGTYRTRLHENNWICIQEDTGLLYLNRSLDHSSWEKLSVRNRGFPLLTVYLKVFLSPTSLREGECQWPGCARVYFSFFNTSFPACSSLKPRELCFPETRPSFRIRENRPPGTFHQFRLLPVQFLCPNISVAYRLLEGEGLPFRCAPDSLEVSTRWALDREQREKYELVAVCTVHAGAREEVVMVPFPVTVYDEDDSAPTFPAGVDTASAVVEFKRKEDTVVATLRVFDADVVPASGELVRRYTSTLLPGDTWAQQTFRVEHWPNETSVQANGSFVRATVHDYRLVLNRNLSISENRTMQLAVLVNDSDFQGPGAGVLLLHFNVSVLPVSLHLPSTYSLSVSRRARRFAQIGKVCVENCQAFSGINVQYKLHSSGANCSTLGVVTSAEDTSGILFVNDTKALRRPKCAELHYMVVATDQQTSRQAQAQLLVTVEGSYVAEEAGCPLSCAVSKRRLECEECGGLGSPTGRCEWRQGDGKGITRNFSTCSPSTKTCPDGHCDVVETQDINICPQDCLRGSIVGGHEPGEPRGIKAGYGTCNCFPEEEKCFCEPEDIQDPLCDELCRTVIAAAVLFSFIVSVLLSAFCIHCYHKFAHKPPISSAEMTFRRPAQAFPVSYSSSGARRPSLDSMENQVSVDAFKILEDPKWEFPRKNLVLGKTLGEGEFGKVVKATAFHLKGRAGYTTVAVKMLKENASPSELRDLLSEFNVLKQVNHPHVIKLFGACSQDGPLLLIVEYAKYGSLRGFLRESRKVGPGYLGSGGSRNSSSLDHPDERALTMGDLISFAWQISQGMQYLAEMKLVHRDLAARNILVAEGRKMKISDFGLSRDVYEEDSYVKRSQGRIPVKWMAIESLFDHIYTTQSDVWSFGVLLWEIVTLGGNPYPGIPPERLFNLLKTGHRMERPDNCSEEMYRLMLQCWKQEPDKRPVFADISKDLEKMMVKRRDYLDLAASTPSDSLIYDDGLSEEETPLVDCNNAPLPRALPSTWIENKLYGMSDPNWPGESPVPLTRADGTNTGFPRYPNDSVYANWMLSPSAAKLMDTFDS
Chain of Proto-oncogene tyrosine-protein kinase ROS (Homo sapiens) (P08922 whole entry): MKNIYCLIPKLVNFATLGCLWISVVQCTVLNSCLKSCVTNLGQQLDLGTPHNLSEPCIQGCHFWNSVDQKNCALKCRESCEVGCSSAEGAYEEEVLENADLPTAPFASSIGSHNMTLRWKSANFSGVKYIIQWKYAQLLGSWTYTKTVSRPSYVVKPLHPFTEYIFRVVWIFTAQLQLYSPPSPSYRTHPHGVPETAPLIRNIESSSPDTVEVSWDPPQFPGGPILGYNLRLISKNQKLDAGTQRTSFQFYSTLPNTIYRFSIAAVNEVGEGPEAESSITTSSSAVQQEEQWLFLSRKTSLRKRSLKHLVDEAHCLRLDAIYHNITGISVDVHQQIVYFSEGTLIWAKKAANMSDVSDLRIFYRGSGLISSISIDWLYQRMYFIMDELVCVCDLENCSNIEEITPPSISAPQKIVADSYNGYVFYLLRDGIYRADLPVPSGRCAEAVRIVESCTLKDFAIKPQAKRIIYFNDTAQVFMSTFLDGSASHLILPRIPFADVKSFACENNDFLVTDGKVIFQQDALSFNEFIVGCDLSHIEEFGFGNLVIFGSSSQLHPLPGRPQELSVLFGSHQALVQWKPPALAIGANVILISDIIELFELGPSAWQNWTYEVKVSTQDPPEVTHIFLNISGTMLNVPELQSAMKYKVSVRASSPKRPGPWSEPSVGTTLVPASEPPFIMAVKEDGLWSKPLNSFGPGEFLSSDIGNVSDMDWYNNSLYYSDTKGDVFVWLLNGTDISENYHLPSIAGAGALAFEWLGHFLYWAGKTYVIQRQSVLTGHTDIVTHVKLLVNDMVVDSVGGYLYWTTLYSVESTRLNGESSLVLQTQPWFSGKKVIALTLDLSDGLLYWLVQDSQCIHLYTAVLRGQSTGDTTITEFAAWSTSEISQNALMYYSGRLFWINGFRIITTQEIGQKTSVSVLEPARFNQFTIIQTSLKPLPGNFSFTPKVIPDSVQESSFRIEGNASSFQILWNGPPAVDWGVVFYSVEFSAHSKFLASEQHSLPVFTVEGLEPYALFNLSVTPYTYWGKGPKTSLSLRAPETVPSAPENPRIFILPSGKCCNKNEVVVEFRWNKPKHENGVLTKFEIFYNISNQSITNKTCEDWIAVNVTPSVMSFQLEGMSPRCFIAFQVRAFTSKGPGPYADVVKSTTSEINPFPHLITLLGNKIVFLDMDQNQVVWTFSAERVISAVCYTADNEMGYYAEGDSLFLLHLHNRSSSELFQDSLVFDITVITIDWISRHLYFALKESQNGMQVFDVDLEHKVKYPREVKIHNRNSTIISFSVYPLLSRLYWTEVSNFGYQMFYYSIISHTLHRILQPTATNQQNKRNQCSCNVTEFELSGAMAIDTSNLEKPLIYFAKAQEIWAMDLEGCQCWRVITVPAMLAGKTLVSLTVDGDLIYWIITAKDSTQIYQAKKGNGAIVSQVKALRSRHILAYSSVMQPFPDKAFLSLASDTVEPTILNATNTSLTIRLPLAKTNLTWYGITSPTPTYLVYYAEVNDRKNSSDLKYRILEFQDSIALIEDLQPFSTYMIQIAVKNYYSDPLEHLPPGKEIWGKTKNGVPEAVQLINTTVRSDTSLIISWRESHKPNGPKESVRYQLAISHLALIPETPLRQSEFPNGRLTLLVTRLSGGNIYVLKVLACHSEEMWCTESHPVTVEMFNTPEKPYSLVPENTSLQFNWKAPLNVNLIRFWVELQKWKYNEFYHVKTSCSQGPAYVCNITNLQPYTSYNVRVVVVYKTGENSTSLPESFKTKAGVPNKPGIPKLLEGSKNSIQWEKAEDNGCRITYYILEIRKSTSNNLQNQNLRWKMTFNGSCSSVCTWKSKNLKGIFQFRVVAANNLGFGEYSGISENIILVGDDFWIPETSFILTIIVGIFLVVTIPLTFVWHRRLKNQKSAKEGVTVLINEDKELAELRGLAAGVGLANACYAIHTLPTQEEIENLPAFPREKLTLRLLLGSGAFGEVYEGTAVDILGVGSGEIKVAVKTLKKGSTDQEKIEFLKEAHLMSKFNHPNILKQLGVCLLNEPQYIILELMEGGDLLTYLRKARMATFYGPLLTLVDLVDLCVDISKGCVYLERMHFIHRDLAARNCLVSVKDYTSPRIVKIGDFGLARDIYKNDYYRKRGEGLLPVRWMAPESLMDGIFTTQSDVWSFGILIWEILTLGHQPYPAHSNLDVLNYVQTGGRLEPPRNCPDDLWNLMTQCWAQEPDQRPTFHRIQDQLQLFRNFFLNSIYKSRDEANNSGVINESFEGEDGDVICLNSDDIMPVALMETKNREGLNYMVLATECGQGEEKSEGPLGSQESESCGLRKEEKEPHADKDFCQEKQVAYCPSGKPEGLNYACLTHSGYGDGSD

In the case of `COc1cc(C)c(NC(=O)CN(C)C)cc1Nc1nc(Nc2cccc(F)c2C(N)=O)c2cc[nH]c2n1`, the inhibition (usually the drop in the measured response relative to a control, in per cent) in experiment [1] is 2.8%; in experiment [2], 3.91%; in [3], 3.91%; in experiment [4], 79.7%; in experiment [5], 86%; in experiment [6], 11.1%. Further, the inhibition in experiment [7] was 6.65%; in [8], 1.04%; in experiment [9] it was 1.18%; in experiment [10] it was 0.17%.
For the compound `CNC(=O)c1cncc(/C=C/c2c(Cl)cccc2Cl)c1`, the inhibition in [1] is 14.9%; in experiment [2], 6.34%; in experiment [3], -0.69%; in experiment [4] it was 11.1%; in experiment [5], 11.8%; in experiment [6], 14.3%. Moreover, the inhibition in experiment [7] was 47.2%; in experiment [8] it was 1.5%; in [9], 8.71%; in experiment [10] it was 1.45%.
Regarding `CS(=O)(=O)CCNCc1nc(-c2ccc3ncnc(Nc4ccc(F)c(Cl)c4)c3c2)cs1`, the inhibition in experiment [1] was 31%; in [2], 1.17%; in experiment [3], -0.2%; in experiment [4], -1.86%; in experiment [5] it was 1.3%; in experiment [6], 8.61%. Further, the inhibition in experiment [7] was 9.31%; in [8] it was -0.09%; in experiment [9] it was 1.81%; in experiment [10], 2.81%.
For the compound `CCN1CCC(CC(=O)Nc2n[nH]c3nc(-c4cccs4)c(Br)cc23)CC1`, the inhibition is -0.99% in experiment [1]; 0.5% in [2]; 6.29% in [3]; -0.25% in [4]; -0.04% in experiment [5]; 15.4% in [6]. The inhibition in [7] is -4.33%; in experiment [8] it was -1.72%; in experiment [9], -0.34%; in experiment [10], -1.06%.
As to `COc1cc2ncn(-c3cc(OCc4ccccc4C(F)(F)F)c(C(N)=O)s3)c2cc1OC`, the inhibition in experiment [1] is 50.6%; in experiment [2], 4.5%; in experiment [3], 8.36%; in [4], 5.76%; in experiment [5], 20.6%; in [6], 8.15%. Besides, the inhibition in [7] was 21.2%; in experiment [8] it was -2.2%; in [9], -0.81%; in [10] it was -2.39%.
Consider `NS(=O)(=O)c1ccc(N/N=C2\C(=O)Nc3ccc(C(=O)NCCc4c[nH]cn4)cc32)cc1`, for which the inhibition in [1] is 63.7%; in experiment [2], 0.68%; in experiment [3] it was 6%; in experiment [4], 10.9%; in [5] it was 18.1%; in [6], -1.33%. Also, the inhibition was 33% in [7], -0.78% in experiment [8], 1.4% in [9] and -4.27% in [10].
Consider `O=C1Nc2ccc(C(=O)c3ccco3)cc2C1=Cc1cc(Cl)c(O)c(Cl)c1`, for which the inhibition in [1] worked out at 54.8%; in experiment [2] it was 14.5%; in experiment [3] it was 18.8%; in experiment [4], 6.01%; in experiment [5] it was 11.2%; in [6], 3.8%. Further, the inhibition in [7] was 15.5%; in [8], 21.3%; in experiment [9] it was 59.7%; in [10] it was -6.13%.
As for `Cc1cc(O)cc(C)c1/C=C/c1cncc(-c2nn[nH]n2)c1`, the inhibition worked out at 14.4% in [1]; 3.43% in experiment [2]; 8.76% in [3]; 6.66% in experiment [4]; 11.7% in experiment [5]; 11.4% in experiment [6]. Moreover, the inhibition was 69.4% in [7], 9.68% in [8], 48.1% in experiment [9] and -3.2% in [10].
For the compound `CC1=C(C(=O)Nc2ccc3[nH]ncc3c2)C(c2ccc(Cl)c(Cl)c2)CC(=O)N1` (stereo not given), the inhibition in experiment [1] came out at 25.4%; in [2], 3.91%; in experiment [3] it was 15%; in experiment [4], 2.14%; in [5] it was 8.67%; in experiment [6], 17.4%. The inhibition in experiment [7] is 24.9%; in [8] it was 1.99%; in experiment [9], -3.08%; in [10], -3.45%.
With `CS(=O)(=O)Nc1ccc(N/C=C2\C(=O)Nc3ccccc32)cc1`, the inhibition in experiment [1] is 50%; in experiment [2], -3.2%; in experiment [3] it was 6.3%; in [4], 1.48%; in experiment [5], 6.73%; in experiment [6], -2.8%. Also, the inhibition in experiment [7] is 8.01%; in [8], -2.57%; in experiment [9] it was 1.32%; in experiment [10] it was -1.22%.
On to `Cc1ccc(C(=O)NC2CCCCC2)cc1-c1ccc(C(=O)NCC2CC2)cc1`, for which the inhibition is 23% in [1]; -5.44% in experiment [2]; 3.46% in experiment [3]; 6.22% in experiment [4]; 7.1% in [5]; 0.23% in experiment [6]. Further, the inhibition in [7] is 4.58%; in experiment [8], 2.6%; in [9], 0.74%; in experiment [10], -0.6%.
On to `CCn1c(-c2nonc2N)nc2cnc(Oc3cccc(NC(=O)c4ccc(OCCN5CCOCC5)cc4)c3)cc21`, for which the inhibition in experiment [1] stood at 7.86%; in experiment [2] it was 3.1%; in [3], 5%; in experiment [4] it was 8.56%; in experiment [5] it was 11%; in [6], 3.92%. The inhibition in experiment [7] is 7.72%; in experiment [8], -0.56%; in experiment [9], -0.69%; in experiment [10], -4.21%.
As to `Fc1cccc(COc2ccc(Nc3ncnc4sc(-c5cccs5)cc34)cc2Cl)c1`, the inhibition was 2.09% in experiment [1]; -5.24% in [2]; -0.08% in experiment [3]; 5.26% in experiment [4]; 4.79% in experiment [5]; 2.2% in [6]. The inhibition is 2.77% in experiment [7], -1.04% in experiment [8], -1.24% in experiment [9] and 0.32% in experiment [10].
Take `COC(=O)Nc1nc2cc(Oc3ccc(NC(=O)Nc4cccc(C(=O)O)c4)cc3)ccc2[nH]1`: the inhibition was 26.3% in experiment [1]; 0.89% in [2]; 5.64% in experiment [3]; -2.86% in [4]; 3.11% in experiment [5]; 1.83% in [6]. Further, the inhibition in experiment [7] was 7.71%; in experiment [8] it was 0.44%; in [9], 0.74%; in experiment [10], 5.41%.
As for `CC1=C(C(=O)Nc2ccc3[nH]ncc3c2)C(c2ccc(F)cc2)NC(=O)N1` (stereo not given), the inhibition is 42.4% in experiment [1]; 4.69% in experiment [2]; 21.4% in experiment [3]; 7.19% in experiment [4]; 29.2% in [5]; -8.18% in [6]. The inhibition in experiment [7] came to 4.28%; in experiment [8] it was 0.2%; in experiment [9], 2.69%; in [10] it was 0.2%.
Take `CCn1c(-c2nonc2N)nc2c(N3CCCC3)nccc21`: the inhibition in experiment [1] is 2.26%; in [2], 1.7%; in experiment [3], 0.95%; in experiment [4] it was 4.19%; in experiment [5] it was 4.49%; in experiment [6], -2.23%. The inhibition is -2.52% in experiment [7], 0.27% in experiment [8], 0.26% in [9] and -1.66% in experiment [10].

The values are drawn from ChEMBL document CHEMBL1961873, “Compounds: GSK PKIS; Assays: Nanosyn kinase panel” (2012).
